Laboratory results taken from PubChem BioAssay AID1850 (Southern Research Specialized Biocontainment Screening …, 2009).
About 1,000 (0.32%) of roughly 310,000 compounds were called active. The list is a sample of the results. Entries with a potency or affinity are not part of this list. Values without a mark were called inactive. No rule for the calls is given here.

Assay: Inhibition of PhoP regulon, Salmonella typhi GFP reporter cells, confirmation, 4 h (AID 1850);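 also: 0% = induced wells with vehicle and 100% = uninduced wells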
Conditions: Salmonella Typhi PhoP-promoter GFP reporter, fluorescence, at 50 µM, active compounds read high

Compound | inhibition [%]
CCN(CC(=O)N1CCC(C(N)=O)CC1)S(=O)(=O)c1ccc(Cl)cc1 | -8.55
Cc1ccc(-c2noc(CSc3nnc(CCc4ccccc4)n3-c3ccccc3)n2)cc1 | -7.22
CCCCc1ccc(NC(=O)Nc2c(C)n(C)n(-c3ccccc3)c2=O)cc1 | -5.72
O=C(NNC(=O)C1C2C=CC(C2)C1C(=O)O)c1cc(Cl)ccc1O (stereo not drawn) | -4.67
COc1cc(C2NCCc3c2[nH]c2ccccc32)ccc1OC(C)C (stereo not drawn) | -4.21
COc1ccc(C2NCCc3c2[nH]c2ccccc32)cc1CSc1nc2ccccc2s1 (stereo not drawn) | -3.05
CC(=O)N1CCN(S(=O)(=O)c2cccc(C(=O)NNC(=O)COc3ccc(Cl)cc3C)c2)CC1 | 3.91
COc1ccc(Cn2c(O)c(/C=N/NC(=O)c3ccccc3O)c(=O)[nH]c2=O)cc1 | -3.02
Cc1ccccc1NC(=S)NCC(c1cccnc1)N(C)C (stereo not drawn) | 4.06
Cc1cccc(CN2CCc3c([nH]c4ccccc34)C2)c1 | 8.05
CSc1ccc(CN2CCc3c([nH]c4ccccc34)C2)cc1 | 2.22
Clc1cccc(CN2CCc3c([nH]c4ccccc34)C2)c1 | 1.94
COc1ccccc1CN1CCc2c([nH]c3ccccc23)C1 | 3.76
O=C(C1CCCN(S(=O)(=O)c2cccc3nonc23)C1)N1CCC(Cc2ccccc2)CC1 (stereo not drawn) | -9.59
CS(=O)(=O)c1ccc(Cl)c(C(=O)NC2CCSc3ccccc32)c1 (stereo not drawn) | 12.6
COc1ccccc1/C=N/NC(=O)c1ccc(-c2ccccc2)cc1 | -0.08
COc1ccc(C2CC(=O)C3=C(C2)Nc2ccccc2NC3c2coc3ccccc3c2=O)cc1OC (stereo not drawn) | -2.61
CC(=O)c1ccc(Nc2cc(C)nc3c(C)cc(C)cc23)cc1 | 7.05
COc1ccc(Nc2cc(C)nc3c(C)cccc23)cc1OC | -3.72
COc1ccc(/C=N/Nc2cc(C)nc3ccc(OC)cc23)c(OC)c1 | 0.09
COc1ccc2nc(C)cc(N/N=C/c3ccc(F)cc3)c2c1 | -3.4
Cc1ccc(Nc2cc(C)nc3ccccc23)c(C)c1 | 10.4
COc1cccc2c(N/N=C/c3ccccc3)cc(C)nc12 | 0.63
Cc1cc(Nc2ccc(C)c(C)c2)c2ccccc2n1 | -4.07

Compound | inhibition [%]
Cc1ccc2nc(C)cc(N/N=C/c3cccc(O)c3)c2c1 | -4.26
CCCCOc1ccc(NC(=O)C(=O)NCCCn2ccnc2)cc1 | -4.73
CC[C@H](C)[C@@H]1NC(=O)c2cc([N+](=O)[O-])cc(F)c2NCCCC[C@@H](C(N)=O)NC(=O)[C@H](CCCCN)NC1=O | 1.42
CCOc1ccc(CNc2nnnn2C)cc1OC | -3.66
COc1ccc(NS(=O)(=O)c2cccc(NC(=O)NCCCl)c2)cc1 | -19.5
CC(=O)Nc1ccc(/C=N/N2C(=O)NC(C)(c3ccc(OC(F)F)cc3)C2=O)cc1 (stereo not drawn) | -10
Cc1ccc(NC(=O)CSCC(=O)Nc2ncc3c(n2)CC(c2ccco2)CC3=O)cc1 (stereo not drawn) | 2.49
CCOc1cc(/C=C2\CCCC(C(=O)C(F)(F)F)=C2O)ccc1O | -4.72
CN(CC(=O)Nc1cccc(F)c1)C(=O)c1ccncc1 | -3.54
CCOC(=O)N1CCN(C2CCCN(C(=O)c3ccccc3SC)C2)CC1 (stereo not drawn) | 4.8
O=C(COc1ccccc1C(=O)c1cnn(-c2ccccc2)c1)Nc1ccccc1 | -4.89
COc1cc(OC)cc(C(=O)NNC(=O)c2ccc(S(=O)(=O)N(C)c3ccccc3OC)cc2)c1 | 15.6
Cc1cccc(Nc2cc(C)nc3ccccc23)c1 | 5.71
Cc1cc(N/N=C/c2ccc(O)cc2O)c2ccccc2n1 | -3.45
COc1cccc2c(N/N=C/c3ccc(O)c(O)c3)cc(C)nc12 | -4.34
Cc1cc(N/N=C/c2ccccc2O)c2ccccc2n1 | -0.61
Cc1cc(N/N=C/c2ccc(N(C)C)cc2)c2ccccc2n1 | 0.75
COc1ccc(Nc2cc(C)nc3ccccc23)cc1 | 13.4
Cc1cccc(N2C(=O)C(Oc3ccc(Cl)cc3Cl)C2C(=O)O)c1C (stereo not drawn) | -8.69
Cc1nnc(Cn2cnc3c2c(=O)n(C)c(=O)n3C)o1 | 6.26
O=C(COc1ccc(/C=N/NC(=O)c2ccncc2)cc1)Nc1ccccc1 | -0.13
CCOC(=O)c1c(-c2ccccc2)oc2ccc(OCC)cc12 | -1.51
CCOC(=O)c1c(-c2ccccc2)oc2ccc(OCC(O)CN(C)C)cc12 (stereo not drawn) | -1.17
Cc1ccc(-n2ncc3c(SCc4ccccn4)ncnc32)c(C)c1 | -1.44

Compound | inhibition [%]
c1ccc(Cn2ccc(-c3cnc(-c4ccccc4)s3)n2)cc1 | 9.82
Nc1[nH]ncc1-c1ccc(Cl)cc1 | 9.56
Nc1[nH]ncc1-c1ccc(F)cc1 | -6.64
CCc1nnc(NC(=O)Nc2ccccc2OC)s1 | 1.12
COc1ccccc1/C=N/NC(=O)c1cccc(NC(=O)c2ccccc2C)c1 | 8.56
CC(C)(C)N/N=C/c1cc(Cl)cc([N+](=O)[O-])c1O | -7.27
COc1ccc(N2CC(C(=O)N/N=C/c3ccc([N+](=O)[O-])cc3)CC2=O)cc1 (stereo not drawn) | 0.01
CCc1ccc(N2CC(C(=O)N/N=C/c3ccccc3)CC2=O)cc1 (stereo not drawn) | -5.31
COc1ccc(N2CC(C(=O)Nc3ccc([N+](=O)[O-])cc3Br)CC2=O)cc1 (stereo not drawn) | 6.01
CCc1ccc(N2CC(C(=O)N/N=C/c3cccc([N+](=O)[O-])c3)CC2=O)cc1 (stereo not drawn) | -13.7
Cc1cc(C(=O)N/N=C/c2cc(Cl)cc([N+](=O)[O-])c2O)c2ccccc2n1 | 15.1
O=C(N/N=C/c1cc(Cl)cc([N+](=O)[O-])c1O)NC12CC3CC(CC(C3)C1)C2 | 7.74
CCCCNC(=O)CCn1c(=O)c2ccccc2n(Cc2ccc(Cl)cc2)c1=O | 5.58
CCOC(=O)C(C)Oc1cccc2c(=O)n(CC(=O)N3CCCc4ccccc43)ccc12 (stereo not drawn) | 2.67
COc1ccc(Cn2c(=O)oc3ccc(C)cc32)cc1 | 10.7
O=C(CSc1ccccc1)Nc1ccc(N2CCOCC2)c(F)c1 | -2.5
Cc1ccc(CC2C(=O)N(C)C(=O)N(C)C2=O)s1 | 5.58
CCOc1ccc(N(CC(=O)Nc2ccc(OC)cc2)S(=O)(=O)c2c(C)[nH]c(=O)[nH]c2=O)cc1 | -6.24
NCCc1nnc(SCC(N)=O)o1 | -11.5
Cc1ccc(NC(=O)CCC(=O)N/N=C/c2cc([N+](=O)[O-])ccc2O)cc1 | -3.42
Cc1ccccc1NC(=O)CCC(=O)N/N=C/c1cc([N+](=O)[O-])ccc1O | -5.84
O=C(N/N=C/c1cc([N+](=O)[O-])ccc1O)C1C2CCCCC21 (stereo not drawn) | -4.14
O=C(N/N=C/c1cc([N+](=O)[O-])ccc1O)C1CCCCC1 | -0.28
O=S(=O)(c1ccc(NC(=S)N/N=C/c2ccc(O)c(O)c2)cc1)N1CCOCC1 | 9.73

Compound | inhibition [%]
O=C(N/N=C/c1ccc([N+](=O)[O-])cc1)c1cccc2cc[nH]c12 | 20.2
O=C(N/N=C/c1cccc([N+](=O)[O-])c1)c1cccc2cc[nH]c12 | -2.43
O=[N+]([O-])c1cc(Cl)cc(/C=N/NC(=S)Nc2cc(S(=O)(=O)N3CCOCC3)ccc2Cl)c1O | -3.6
CCOCCCN(C(=O)Cn1nnc(-c2ccc(C)o2)n1)C(C(=O)NCC1CCCO1)c1ccc(F)cc1 (stereo not drawn) | 5.95
CN(C)/C=C1\C(=O)Oc2ccccc2C1=O | 20.1
Cn1c(SCc2cccc(F)c2)nnc1-c1cnccn1 | -1.53
O=C(NCc1cc(C(F)(F)F)cc(C(F)(F)F)c1)C1CC(c2ccccc2F)=NO1 (stereo not drawn) | -1.16
CCOC(=O)N1CCN(C(=O)c2cc3cc(F)ccc3[nH]2)CC1 | 7.38
CN1CCN(C(=O)c2cc3cc(Cl)ccc3[nH]2)CC1 | -3.23
CN1CCN(C(=O)c2cc3cc(F)ccc3[nH]2)CC1 | 10.7
CCOC(=O)N1CCN(C(=O)c2cc3cc(Cl)ccc3[nH]2)CC1 | -18
COC(=O)c1c(O)cc(C(C)(C)C)n(-c2ccc(F)cc2)c1=O | -3.64
Cc1ccc(Cn2c(=N)c(C(=O)NC3CCCC3)cc3c(=O)n4ccccc4nc32)cc1 | -16.4
O=C(CCC(=O)N1CCN(c2ccccc2F)CC1)c1ccc(F)cc1 | 4.65
COc1ccc(C(=O)CCN2CCN(c3ccccc3F)CC2)cc1 | 8.74
O=C(CCN1CCOCC1)c1ccc(Br)cc1 | 24.1
O=C(CCN1CCN(c2ccc([N+](=O)[O-])cc2)CC1)c1ccc(Cl)cc1 | -10.4
O=C(c1ccc(Br)cc1)N1CCN(Cc2ccccc2)CC1 | -4.12
O=C(CCN1CCN(c2ccccc2)CC1)Nc1ccc(Cl)cc1 | 11.6
O=C(NCCN1CCN(C(=O)c2ccc(Br)cc2)CC1)c1ccc(Br)cc1 | -4.36
COc1ccc(C(=O)CCN2CCN(c3ccc(OC)cc3)CC2)cc1 | 11.8
